In PubChem BioAssay (NCATS) one finds Potency data, which are given here for 30 compounds.

Several values for one entry are separate records, joined by “and”; a condition that tells them apart may be missing. Identical values can stand only once. Results filed as inconclusive are left out. Unmarked numbers belong to inactive results. Activity calls are given as the source filed them. Unless noted, calls follow the shape of the dose curve; as a rule, active = well fitted curve in the direction sought with a large enough effect; inconclusive = small, poorly fitted or top-dose-only effect, or another doubt; inactive = no such curve, though single readings can be large; an effect the other way counts as inactive or inconclusive.

Assay [1] has as its target Calcium and integrin-binding protein 1 (Homo sapiens) (UniProt Q99828). Description: Primary qHTS for Identification of Calcium Integrin Binding Protein 1 (CIB1) Competitor (AID 1508620).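 Also: GST tagged CIB1 binding a fluorescein labelled alphaIIb integrin peptide tracer; top concentration of the series differs between compounds.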 An outline of the steps:
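Fluorescence polarization competition: GST-tagged CIB1 (1 uM final) preincubated with compound 15 min at room temperature, then FITC-labelled alphaIIb peptide (100 nM final) added. After 15 min at room temperature, polarization read at Ex 480/Em 540.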

For assay [2], the target named is Cytochrome P450 2D6 (Homo sapiens) (UniProt P10635). Description: Cytochrome P450 family 2 subfamily D member 6 (CYP2D6) small molecule antagonists: luciferase biochemical (cell-free) qHTS assay (AID 1645840; active = well fitted curve in the direction sought with a large enough effect in the repeat runs; an effect the other way counts as inactive or inconclusive; also: series mostly up to about 57 µM; nearly all actives have a fitted effect of over 55% in size). An outline of the steps: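 P450-Glo luminescent screen: recombinant CYP2D6 enzyme–proluciferin substrate mix preincubated with compound 10 min at room temperature, then NADPH regeneration added for 1 h at room temperature. Detection reagent added for 20 min; luciferin light read as relative luminescence units.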
A general note: In qHTS, concentration-response curves come from the screen itself.

The nature of assay [3]: Primary qHTS for inhibitors of nuclear receptor binding SET domain protein 2 (NSD2) in an isogenic RCH-ACV NSD2 p.E1099K mutant (9B) (AID 1645876). Also: nearly all actives have a fitted effect of over 70% in size. Also: potency is read from the fitted curve at half-maximal effect.
Assay [4] deals with Cytochrome P450 2C9 (Homo sapiens) (UniProt P11712). Description: Cytochrome P450 family 2 subfamily C member 9 (CYP2C9) small molecule antagonists: luciferase biochemical (cell-free) qHTS assay (AID 1645842; active = well fitted curve in the direction sought with a large enough effect in the repeat runs; an effect the other way counts as inactive or inconclusive; also: nearly all actives have a fitted effect of over 55% in size; also: potency is read from the fitted curve at half-maximal effect). An outline of the steps:
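Luminescence, after 20 min with luciferin detection reagent, reflected CYP2C9 turnover during a 1 h NADPH-driven reaction at 37C. Enzyme-substrate mix contained 0.4% bovine serum albumin and was preincubated with compound 10 min at room temperature.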

Sequence of Calcium and integrin-binding protein 1 (Homo sapiens) (Q99828 whole entry, looked up): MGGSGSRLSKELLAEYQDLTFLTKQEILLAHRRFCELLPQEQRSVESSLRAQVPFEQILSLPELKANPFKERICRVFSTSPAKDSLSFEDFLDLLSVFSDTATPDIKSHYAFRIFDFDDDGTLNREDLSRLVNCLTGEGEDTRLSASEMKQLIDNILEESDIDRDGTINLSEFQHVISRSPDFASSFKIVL
Sequence of Cytochrome P450 2C9 (Homo sapiens) (P11712 whole entry, looked up): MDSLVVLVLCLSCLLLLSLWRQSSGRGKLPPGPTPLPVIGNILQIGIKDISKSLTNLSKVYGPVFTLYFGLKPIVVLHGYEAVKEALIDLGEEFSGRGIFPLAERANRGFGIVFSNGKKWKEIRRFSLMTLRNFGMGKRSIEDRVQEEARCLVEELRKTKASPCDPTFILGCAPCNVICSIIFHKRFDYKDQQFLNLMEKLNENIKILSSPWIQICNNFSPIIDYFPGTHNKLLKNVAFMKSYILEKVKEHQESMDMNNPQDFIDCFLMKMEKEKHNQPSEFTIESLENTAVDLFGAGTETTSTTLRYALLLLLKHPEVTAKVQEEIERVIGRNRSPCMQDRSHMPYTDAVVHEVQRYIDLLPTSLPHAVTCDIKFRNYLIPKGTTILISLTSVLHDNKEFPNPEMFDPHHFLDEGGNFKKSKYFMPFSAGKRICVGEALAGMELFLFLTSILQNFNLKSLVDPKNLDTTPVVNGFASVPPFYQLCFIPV
Sequence of Cytochrome P450 2D6 (Homo sapiens) (P10635 whole entry, looked up): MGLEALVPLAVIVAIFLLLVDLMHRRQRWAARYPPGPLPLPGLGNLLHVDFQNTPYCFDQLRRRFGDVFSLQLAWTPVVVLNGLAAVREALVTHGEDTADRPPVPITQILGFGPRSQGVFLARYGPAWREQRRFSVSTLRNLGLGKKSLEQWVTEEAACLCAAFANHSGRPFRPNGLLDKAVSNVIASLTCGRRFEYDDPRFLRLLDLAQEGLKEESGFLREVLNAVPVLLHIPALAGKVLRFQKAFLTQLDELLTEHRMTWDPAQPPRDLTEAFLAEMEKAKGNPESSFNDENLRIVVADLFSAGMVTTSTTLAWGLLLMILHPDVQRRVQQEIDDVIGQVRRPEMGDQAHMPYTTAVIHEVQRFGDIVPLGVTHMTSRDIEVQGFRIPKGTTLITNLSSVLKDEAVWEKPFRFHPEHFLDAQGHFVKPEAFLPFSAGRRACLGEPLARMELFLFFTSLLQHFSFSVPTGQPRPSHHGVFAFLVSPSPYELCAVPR

On to `CC(=O)NC1=NN(C(C)=O)C(C)(c2ccccc2)S1` (stereo not drawn), for which the Potency entry in assay [1] and in assay [2] was “inactive” each time. Moreover, the Potency in assay [3] is 4590 nM (active).
Take `O=C(NCc1ccc(F)cc1)C(=O)c1c[nH]c2ccccc12`: the Potency result in assay [1] is “inactive”. Also, the Potency in assay [4] was 1900 nM (active).
The like results for `CC(Cc1cc2c(c(C(N)=O)c1)N(CCCO)CC2)NCCOc1ccccc1OCC(F)(F)F` (stereo not drawn) were, in that order, “inactive” and “inactive”.
`CC(=O)NCC(=O)N1C2CCC1c1cc(Nc3ncc(C(F)(F)F)c(NC4CCC4)n3)ccc12` (stereo not drawn): the Potency entry in assay [1] is “inactive”. Also, the values for the Potency in assay [4] and in assay [3] were 9520 nM (active) and 72.8 nM (active), respectively.
The like results for `O=C(O)[C@@H]1C[C@H]2C[C@@H](CCc3nn[nH]n3)CC[C@H]2CN1` were, in that order, “inactive”, “inactive” and “inactive”.
Taken in the same sequence, the figures for `O=C(COc1cccc2c(=O)[nH]ccc12)c1ccccc1` were “inactive”, 8490 nM (active) and “inactive”.
The like results for `O=C(NCc1cccc(O)c1)c1cc2cc(F)ccc2[nH]1` were, in that order, “inactive”, 13500 nM (active) and 18300 nM (active).
With `COc1ccccc1Oc1ccc(N(Cc2cccnc2)S(=O)(=O)CC(F)(F)F)cc1`, the Potency result in assay [1] and in assay [3] was “inactive” each time. In addition, in assay [4], the Potency was 1900 nM (active).
Regarding `COc1ccccc1NC(=O)OCC1CCN(C(=O)OC(C)(C)C)CC1`, the Potency result in assay [1], in assay [4] and in assay [3] was “inactive” in each case.
`CC(C)(C)Nc1nc(Nc2ccc(C(N)=O)cc2)cc(N)c1C#N`: the Potency entry in assay [1] was “inactive”. Moreover, the Potency in assay [4] is 3380 nM (active); in assay [3], 3650 nM (active).
Taken in the same sequence, the figures for `Cc1nc(NC(=O)N2CCCC2C(N)=O)sc1-c1csc(C(C)(C)C)n1` (stereo not drawn) were “inactive”, “inactive” and 4590 nM (active).
With `COc1cc(C(=O)NC2CCN(C)CC2)ccc1Nc1ncc2c(n1)N(C1CCCC1)CC(F)(F)C(=O)N2C`, the Potency result in assay [1] and in assay [4] was “inactive” each time. Also, in assay [3], the Potency is 20.5 nM (active).
Take `CCCC1(c2ccccc2)NC(=O)N(CC(=O)N(C)Cc2c(F)cccc2Cl)C1=O` (stereo not drawn): the Potency result in assay [1] and in assay [3] was “inactive” in each case. The Potency in assay [4] is 12000 nM (active).
Regarding `CC1(C)CC(=O)C2=C(C1)NC(=S)NC2c1cccc(O)c1` (stereo not drawn), in assay [1], the Potency entry was “inactive”. The figures for the Potency in assay [4] and in assay [3] were 2130 nM (active) and 728 nM (active), respectively.
In the case of `N#Cc1c(Oc2ccc(F)c(NC(=O)Cc3cccc(C(F)(F)F)c3)c2)ccc2nc(NC(=O)C3CC3)sc12`, the Potency entry in assay [1] was “inactive”. For the same compound, the Potency is 338 nM (active) in assay [4] and 578 nM (active) in assay [3].
The like results for `O=C(NCc1ccc(S(=O)(=O)c2cc(F)cc(F)c2)cc1)c1ccc2nccn2c1` were, in that order, “inactive”, “inactive” and “inactive”.
The like results for `O=C(Nc1c(-c2cccs2)nc2ccccn12)c1ccc(Cl)cc1` were, in that order, “inactive”, 15100 nM (active) and “inactive”.
Regarding `CC(C)(F)C[C@@H](N[C@@H](c1ccc(-c2ccc(S(C)(=O)=O)cc2)cc1)C(F)(F)F)C(=O)NC1(C#N)CC1`, the Potency result in assay [1] and in assay [3] was “inactive” each time. In addition, the Potency in assay [4] was 19000 nM (active).
As for `Cc1cc(C)nc(NS(=O)(=O)c2ccc(NC(=S)NC(=O)COc3ccc(Br)cc3Cl)cc2)n1`, the Potency entry in assay [1] and in assay [3] was “inactive” throughout. In assay [4], the Potency is 10700 nM (active).
For `CCOc1cc(CC(=O)NC(CC(C)C)c2ccccc2N2CCCCC2)ccc1C(=O)O` (stereo not drawn), the Potency entry in assay [1], in assay [4] and in assay [3] was “inactive” throughout.
With `CC(C)c1nc(-c2ccc(NC(=O)Nc3cccc(C(F)(F)F)c3)c3ccccc23)c2c(N)nccn12`, in assay [1], the Potency result is “inactive”. Also, the Potency in assay [4] is 301 nM (active); in assay [3] it was 578 nM (active).
Taken in the same sequence, the figures for `c1cn2cc(-c3ccc4cn[nH]c4c3)nc(Nc3ccc(N4CCOCC4)cc3)c2n1` were “inactive”, 601 nM (active) and 325 nM (active).
Taken in the same sequence, the figures for `COc1cc(N2CCOCC2)ccc1Nc1ncc(Cl)c(Nc2ccccc2NS(C)(=O)=O)n1` were “inactive”, “inactive” and 1150 nM (active).
Taken in the same sequence, the figures for `CN(C)C/C=C/C(=O)Nc1cccc(C(=O)Nc2ccc(Nc3nccc(-c4cccnc4)n3)cc2)c1` were “inactive”, “inactive” and 649 nM (active).
Regarding `CC(C)c1nnc(-c2ccc(-c3ccccc3)nc2)n1-c1cccc2nonc12`, the Potency entry in assay [1] and in assay [3] was “inactive” each time. Also, the Potency in assay [4] is 13500 nM (active).
For the compound `Cc1c(C(=O)N2CCOc3ccc(-c4ccc(N)nc4)cc3C2)ccc(S(C)(=O)=O)c1F`, the Potency entry in assay [1] and in assay [4] was “inactive” in each case. Also, the Potency in assay [3] was 817 nM (active) and 1.32 µM (active).
With `Cn1cc(-c2ccc3nnc(Sc4ccc5nn(C)cc5c4)n3n2)cn1`, the Potency entry in assay [1] and in assay [3] was “inactive” each time. Further, in assay [4], the Potency was 4770 nM (active).
With `CC(C)NCC(C(=O)N1CCN(c2ncnc3c2C(C)CC3O)CC1)c1ccc(Cl)cc1` (stereo not drawn), the Potency result in assay [1] and in assay [4] was “inactive” throughout. Moreover, the Potency in assay [3] was 1830 nM (active).
Turning to `Cc1ccc(C(=O)Nc2noc3ccccc23)cc1`, the Potency entry in assay [1] and in assay [3] was “inactive” each time. Also, in assay [4], the Potency is 16900 nM (active).
On to `Cc1cc(OCc2nnc(SC3CCCC3)n2-c2cccnc2)ccc1-c1ccc(S(C)(=O)=O)cc1`, for which the Potency entry in assay [1] is “inactive”. The values for the Potency in assay [4] and in assay [3] were 8490 nM (active) and 817 nM (active), respectively.
